# Assay outcomes (PubChem BioAssay)
# Shown are actives, neighbours in structure and some others; about 2.6% of the full set was active somewhere.
# HepG2 tox: HepG2 cytotoxicity, counter-screen for TGF-b inhibitors; AID 588856; HepG2 CAGA-GFP viability, ATP luminescence, 18 h; 410,000 tested, 0.76% active; Potency, µM (highest dose often 46.1 µM), for inactives: top-dose activity change, negative = cytotoxicity, hits mostly cytotoxic; further: potency means the concentration at half of the fitted maximal effect
#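 CellTiter-Glo luminescence gave cytotoxicity after 18 hours at 37 degrees C. The cells were HepG2 CAGA-GFP in 1% FBS DMEM, stimulated with 500 pg/mL TGF-beta after compound addition. %Activity was normalised to no-cell wells (complete cell-killing) and DMSO (no toxicity), and curves were fitted and classified.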
# Giardia killer: kills Giardia lamblia | Giardia lamblia trophozoite viability | activity change, % at 7.66 µM, hits read low | 340,000 tested, 0.15% active; in the data active means activity change below about -80%; inconclusive means between about -30% and that limit;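 further: parasites exposed to compound for two days anaerobically before the ATP read; on the % scale 0 is the no-effect control and ±100 the full control effect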
#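 Trophozoite viability was measured as ATP-dependent luminescence, read 15-30 min after reagent addition. Before that, parasites at 100 cells/well were exposed to compounds for 48 h, anaerobically, at 37 deg C.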
# ATXN viability: viability counter-screen for ATXN expression inhibitors; 400,000 tested, 0.49% active; Potency, µM (doses to about 56.7 µM), hits mostly cytotoxic; S2 cells (HEK-293 line with an ATXN2-luciferase reporter) viability, CellTiter-Fluor protease fluorescence, 24 h; further: potency means the concentration at half of the fitted maximal effect; nearly all actives have a fitted effect of over 40% in size
# uPA generation: inhibitors of cell surface uPA generation; 330,000 tested, 0.31% active; cell surface uPA generation assay, qHTS; Potency, µM (highest dose often 38.3 µM), for inactives: top-dose activity change, negative = inhibition, actives largely listed as inhibitors; active means well fitted inhibition curve with a large enough effect; inconclusive means small, poorly fitted or top-dose-only effect; inactive means no such curve, though single readings can be large or run the other way; tested in mouse RAW 264.7 cells; further: potency means the concentration at half of the fitted maximal effect; on the % scale 0 is the no-effect control and ±100 the full control effect; nearly all actives have a fitted effect of over 55% in size
# TGFb inhibitor: TGF-b pathway inhibition. HepG2 CAGA-GFP TGF-b/SMAD3 reporter, GFP fluorescence, 18 h; TGF-beta stimulated, 500 pg/mL final. Potency, µM (highest dose often 46.1 µM), inactives show top-dose activity, negative = inhibition, actives largely listed as inhibitors. 410,000 tested, 1.2% active. AID 588855; further: potency means the concentration at half of the fitted maximal effect; on the % scale 0 is the no-effect control and ±100 the full control effect; nearly all actives have a fitted effect of over 65% in size
#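 HEPG2 CAGA-GFP reporter cells (1000/well, DMEM with 1% FBS) received compounds, then recombinant TGF-beta at 500 pg/mL final for 18 hours at 37 degrees C. Per-cell GFP summed per well was normalised to unstimulated and stimulated DMSO controls before curve fitting.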
# ATXN2 expr inh: ATXN2 expression inhibition; HEK-293 ATXN2-luciferase reporter, luminescence, 24 h; Potency, µM (titrated, usually from 57 µM), without a hit: at the top dose activity change, negative = inhibition, most hits filed as inhibitors; 360,000 tested, 0.72% active; AID 1745845; further: potency means the concentration at half of the fitted maximal effect; on the % scale 0 is the no-effect control and ±100 the full control effect; nearly all actives have a fitted effect of over 55% in size
#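 ATXN2-luciferase reporter cells (luciferase flanked by upstream and downstream ATXN2 gene portions) were treated 24 h at 37 °C with compounds at up to 57 uM. SteadyGlo luminescence gave expression; GF-AFC fluorescence gave viability.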
# The depositor's hits bear a star; i = inactive; ? = inconclusive; . = no result given; ! = repeats disagree. Unless noted, the call rests on the fitted dose curve; in most records, active means well fitted curve in the direction sought with a large enough effect; inconclusive means small, poorly fitted or top-dose-only effect, or another doubt; inactive means no such curve, though single readings can be large; an effect the other way counts as inactive or inconclusive.
SMILES,HepG2 tox,Giardia killer,ATXN viability,uPA generation,TGFb inhibitor,ATXN2 expr inh
O=C1C=CC(=O)N1CCNc1ncc(C(F)(F)F)cc1Cl,11.2µM*,-2.0,.,-15.1%,12.6µM*,25.1µM*
CCOc1ccccc1NC(=O)Nc1ccc2nc(N3CCN(C)CC3)cc(C)c2c1,7.94µM*,.,.,.,?,?
O=S(=O)(c1ccccc1Br)N(Cc1ccccc1)Cc1ccco1,-23.8%,-6.9,.,.,?,.
O=c1cc(-c2ccccc2)[nH]c2cc(Cl)ccc12,-12.1%,?,?,0.0447µM*,-27.7%,-1.0%
COc1cc2c(cc1N)-c1ccc(N)cc1C2,-10.0%,-9.5,?,-5.1%,0.0%,49.6%
Cc1cc(OCC(=O)Nc2cc(-c3nc4ccccc4[nH]3)ccc2C)ccc1Cl,11.2µM*,.,.,.,.,.
COc1cccc(CNc2nc3cc(-c4ccccc4)sc3c(=O)n2C)c1OC,10µM*,.,?,.,?,?
CN1CCCc2ccccc21,2.4%,.,.,.,2.1%,.
Oc1ccccc1-c1cc(C(F)(F)C(F)F)[nH]n1,-36.3%,-12.5,i,-11.4%,11.2µM*,28.1%
O=C(COC(=O)Cn1cnc2ccccc21)Nc1ccc2c(c1)C(=O)c1ccccc1C2=O,-28.3%,-6.4,?,11.2µM*,-28.5%,.
COc1cccc(NC(=O)/C=C/c2ccc(S(=O)(=O)N3CCOCC3)cc2)c1,-18.8%,11.4,i,-16.4%,-8.6%,22.4µM*
O=C(c1ccccc1)N(Cc1nc2ccccc2c(=O)[nH]1)C1CCCC1,6.1%,-10.1,i,0.3%,?,-15.8%
CCN1CCN(Cc2ccc(NC(=O)c3ccc(C)c(NC(=O)N4CCNC4=O)c3)cc2C(F)(F)F)CC1,-48.0%,-27.7,?,2.1%,?,?
O=C(CSc1nnc(Cn2nnc3ccccc32)o1)N(Cc1ccc(F)cc1)c1ccccc1,-22.1%,1.7,i,-7.1%,11.2µM*,-32.0%
CNCCCOc1ccc(Cl)cc1C(C)(C)C,-101.0%,2.1,?,6.4%,?,?
CCC1(C2CCN(C(=O)c3cc(F)ccc3F)CC2)NC(=O)N(CCc2scnc2C)C1=O (stereo not given),.,.,i,.,.,.
C=C(C)COc1ccc(-c2nc(N)ncc2Oc2ccc(OC)cc2)c(O)c1,11.2µM*,12.9,i,2.1%,?,-12.5%
CCCCCCSc1cc(-c2nc3ccc(C)cn3c2NCc2ccccc2)ccc1OC,-15.6%,-4.7,20µM*,?,?,-19.0%
CCN(CC)c1ccc(N=Cc2ccccc2[N+](=O)[O-])cc1,8.91µM*,-8.0,?,-5.1%,?,?
O=C(Nc1cccc(S(=O)(=O)N2CCCCC2)c1)c1ccc([N+](=O)[O-])o1,-59.0%,-96.1*,?,-16.7%,?,?
Cc1ccc(-c2csc(C(O)(c3ccccc3)C(F)(F)F)n2)cc1C (stereo not given),-96.7%,.,?,.,?,-23.6%
O=C(CBr)c1ccc(Oc2ccc(C(=O)C[n+]3ccccc3Cl)cc2)cc1,-27.3%,.,.,.,?,.
C[C@@H]1[C@H](c2ccccc2)OCCS(=O)(=O)N1Cc1ccccc1F,-19.6%,.,.,.,-34.6%,.
O=C(NCC1(N2CCOCC2)CCCC1)c1cnn(-c2nccc(-c3ccco3)n2)c1C1CC1,.,.,i,.,.,.
O=[N+]([O-])c1ccc(N2CCN(Cc3ccccc3)CC2)s1,-13.1%,31.5,i,3.9%,-5.8%,5.2%
SMILES,HepG2 tox,Giardia killer,ATXN viability,uPA generation,TGFb inhibitor,ATXN2 expr inh
CCN(CC)CCNc1ccc(CO)c2sc3ccccc3c(=O)c12,-15.3%,32.2,31.6µM*,?,?,28.2µM*
Cc1cnn(C(=O)c2cc(-c3ccccc3)nc3ccccc23)c1,10µM*,5.6,i,.,?,-4.6%
COC(=O)C1=C(C)NC(C)=C(C(=O)OCCN(C)Cc2ccccc2)C1c1cccc([N+](=O)[O-])c1 (stereo not given),-52.4%,-5.0,22.4µM*,26.2%,-24.8%,?
COc1ccc(OC)c(-c2cc(Cl)c3c(c2)CC(CNC(=O)[C@@H]2CCCN2C(C)=O)O3)c1 (stereo not given in full),.,.,i,.,.,.
CC(=O)Nc1ccc(S(=O)(=O)NC2=C(N3CCN(c4ccc(F)cc4)CC3)C(=O)c3ccccc3C2=O)cc1,-95.7%,12.1,?,-7.2%,11.2µM*,-15.3%
CC(NS(=O)(=O)c1ccccc1[N+](=O)[O-])c1ccccn1 (stereo not given),4.7%,.,.,.,3.2%,.
COc1ccc(C(CC(=O)c2ccc(C)cc2)C(C#N)C#N)cc1OC (stereo not given),-49.9%,-14.2,29.9µM*,0.3%,?,?
Cc1ccc2[nH]c(-c3cccc(F)c3)cc(=O)c2c1,21.8%,-0.1,i,?,?,14.3%
CC(C)N=c1scc(-c2ccco2)n1/N=C/c1ccc(O)c(O)c1,-63.9%,-16.1,31.6µM*,?,?,0.0%
O=Nc1ccc(O)c2ncccc12,-96.4%,-25.8,15.8µM*,?,?,.
CCN(CC)CCNC(=O)c1ccc(N2CCCCC2)c(NS(=O)(=O)c2ccc(C)cc2)c1,-59.1%,2.8,?,-1.4%,-5.6%,?
O=C(NC(=S)Nc1cc(Cl)ccc1O)c1cccc(Br)c1,-41.2%,?,i,3.8%,10µM*,.
CCN(CC)c1ccc(/C=C/c2sc3ccccc3[n+]2CCCCI)cc1,-53.7%,.,.,.,12.6µM*,.
O=C(/C=C/c1ccco1)Nc1ccc2nc3n(c(=O)c2c1)CCCC3,-21.0%,8.1,.,2µM*,-20.7%,11.9%
CN(C)c1ccc(-c2nc3ccccc3c(=O)[nH]2)cc1,-13.0%,?,i,1.41µM*,-6.0%,.
COc1ccc(/C=C\C(=O)O[C@@H]2C(O)C(O[C@@H]3OC(C)[C@H](O[C@@H]4OCC(O[C@H]5O[C@H](CO)[C@@H](O)C(O)C5O)C(O)C4O)C(O)C3O)[C@H](OC(=O)[C@]34CCC(C)(C)C[C@@H]3C3=CCC5[C@@]6(C)CC(O)C(O[C@@H]7OC(CO)C(O)[C@H](O)[C@H]7O)[C@@](C)(C(=O)O)C6CC[C@@]5(C)[C@]3(CO)CC4)O[C@H]2C)cc1 (stereo not given in full),-110.3%,-5.9,11.2µM*,-24.5%,?,7.08µM*
COc1ccc(OC)c(C(Cc2ccnc3ccccc23)Cc2ccnc3ccccc23)c1,-97.0%,.,.,.,?,.
Cc1ccc(C)c(-n2sc3ccc(F)cc3c2=O)c1,-52.6%,10.5,?,-18.6%,10µM*,?
O=C(C[N+]12CCCc3cccc(c31)CCC2)c1ccc(Cl)c2ccccc12,20.6%,.,.,.,6.4%,.
O=c1cc(-c2ccccc2Cl)oc2ccc([N+](=O)[O-])c(O)c12,-36.4%,-13.5,i,13.0%,-9.7%,9.7%
